Screening data deposited in PubChem BioAssay by The Scripps Research Institute Molecular Screening Center.
DAX1 inh-1 – inhibitors of human orphan nuclear receptor DAX1 (NR0B1); P51843; HEK293 Gal4-DAX1 luciferase reporter, luminescence; inhibition, % at 6.75 µM; 340,000 tested, 0.99% active;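 active = inhibition above the mean over all tested compounds plus 3 SD, cut at about 4.2% in these data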;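 note: 0% = DAX1-transfected cells with DMSO and 100% = empty-vector control cells with DMSO; inhibition shows as a rise in luminescence from relieved DAX1 repression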
AHR act – activators of human aryl hydrocarbon receptor; AID 2796; AHR-responsive luciferase reporter cells, luminescence; P35869; 320,000 tested, 2.5% active; activation, % at 5 µM; in the data active = activation above about 47%;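 note: 0% = vehicle wells and 100% = reference agonist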
Target sequence (P35869 whole entry, looked up): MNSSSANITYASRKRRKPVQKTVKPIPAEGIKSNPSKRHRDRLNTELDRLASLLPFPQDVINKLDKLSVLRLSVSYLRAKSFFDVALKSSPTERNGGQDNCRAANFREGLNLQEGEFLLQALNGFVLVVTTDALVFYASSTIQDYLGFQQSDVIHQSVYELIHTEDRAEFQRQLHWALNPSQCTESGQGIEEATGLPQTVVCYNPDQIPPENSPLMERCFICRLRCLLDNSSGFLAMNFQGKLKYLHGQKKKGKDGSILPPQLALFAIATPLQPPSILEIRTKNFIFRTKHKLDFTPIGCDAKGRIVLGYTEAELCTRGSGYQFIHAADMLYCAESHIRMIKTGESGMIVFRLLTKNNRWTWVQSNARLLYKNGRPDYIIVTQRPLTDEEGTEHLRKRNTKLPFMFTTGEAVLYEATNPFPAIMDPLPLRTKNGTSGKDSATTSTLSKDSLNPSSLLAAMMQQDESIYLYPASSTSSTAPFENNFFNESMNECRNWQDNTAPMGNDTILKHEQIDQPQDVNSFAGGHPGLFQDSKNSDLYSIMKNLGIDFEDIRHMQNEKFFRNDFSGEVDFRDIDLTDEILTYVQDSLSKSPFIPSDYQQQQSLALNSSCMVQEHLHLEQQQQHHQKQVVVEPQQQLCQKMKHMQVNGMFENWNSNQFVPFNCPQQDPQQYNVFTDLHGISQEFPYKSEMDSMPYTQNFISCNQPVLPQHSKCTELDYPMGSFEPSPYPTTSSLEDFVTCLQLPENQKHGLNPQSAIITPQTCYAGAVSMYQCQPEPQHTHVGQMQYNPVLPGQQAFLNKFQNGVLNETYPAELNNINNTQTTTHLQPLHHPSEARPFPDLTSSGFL
hcDAF12 agonist – activators of H. contortus DAF-12 nuclear receptor. activation, % at 6.8 µM. 370,000 tested, 1.4% active. HEK293 hcDAF-12 lit1-tk-luc reporter, luminescence; 0% DMSO, 100% Δ7-dafachronic acid;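 active = activation above the mean of all tested compounds plus 3 SD, cut at about 5.5% in these data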;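 note: 100% = response to 3 µM Δ7-dafachronic acid high control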
hgDAF-12 ag – activates the H. glycines DAF-12 receptor ligand-binding domain | HEK293 GAL4-hgDAF12 UAS-luciferase reporter, agonist luminescence; normalized to butyrate control | activation, % at 6.8 µM | 370,000 tested, 1.8% active | AID 687014;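 active = activation above a cutoff set at the mean of all screened compounds plus 3 SD, cut at about 10% in these data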;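 note: 0% = DMSO wells and 100% = sodium butyrate wells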
DAX1 inh-2 – blocks DAX1 repression of SF-1 activated StAR promoter; 370,000 tested, 1.1% active; HEK293T StAR-luciferase reporter, SF-1/DAX-1 repression relief; AID 652010; inhibition, % at 6.8 µM;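 active = inhibition above the mean over all tested compounds plus 3 SD, cut at about 3.6% in these data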;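 note: 0% = DAX-1 cells with DMSO and 100% = cells lacking DAX-1 with DMSO; higher inhibition means more luminescence from relief of DAX-1 repression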
ssDAF-12 act – activates DAF-12 receptor from parasite S. stercoralis | activation, % at 6.8 µM | HEK293 ssDAF-12/GRIP1 lit1-tk-luc reporter, luminescence; % of 3 µM dafachronic acid response | AID 652126 | 370,000 tested, 1% active;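 active = activation above the mean over all tested compounds plus 3 SD, cut at about 0.9% in these data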;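 note: 0% = DMSO-only wells and 100% = 3 µM delta7-dafachronic acid wells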
Active calls of the source: *; · = no result given. Compounds with a hit are over-represented: about 5.7% of the library has one in this group of screens.

SMILES | DAX1 inh-1 | AHR act | hcDAF12 agonist | hgDAF-12 ag | DAX1 inh-2 | ssDAF-12 act
CCN(CC)C(=O)Oc1ccc2c(=O)c(-c3ccc(OC)cc3)coc2c1 | 1 | -3 | -2 | 6 | 1 | -2
Cc1ccc(C(=O)Nc2c3c(nn2-c2ccccc2)CS(=O)(=O)C3)cc1C | 1 | 5 | 5.8* | 0 | 0 | -1
COc1cc(C2NC(=O)CCC2[N+](=O)[O-])c(OC)cc1Br (stereo not drawn) | 0 | 0 | 0 | -3 | 1 | 0.9*
CC(C)CN1C(=O)c2ccc(NC(=O)C3CC3)cc2C1=O | 1 | -2 | 1 | 1 | 0 | -1
CC(Oc1ccccc1Cl)C(=O)N(Cc1ccco1)C1CCS(=O)(=O)C1 (stereo not drawn) | -2 | 1 | -1 | -2 | 1 | 1.6*
CCn1c2ccccc2c2cc(NC(C)=O)ccc21 | -1 | 50* | -1 | 0 | -1 | -2
CCOC(=O)c1oc2ccccc2c1NC(=O)C(C)(C)C | 0 | 4 | 1 | 0 | 0 | -1
CCN(CC)CCNC(=O)c1cc2c(=O)n(C)c3ccccc3c2n1C | 3 | 10 | -2 | 4 | 4.2* | 0
NC(CSC1(c2cccc3ccccc23)c2ccccc2-c2ccccc21)C(=O)O (stereo not drawn) | 0 | · | -2 | -2 | -4 | -1
COc1cccc(NC(=O)CN(C2=NC3CS(=O)(=O)CC3S2)c2cccc(C)c2)c1 (stereo not drawn) | 0 | 1 | 0 | 1 | 0 | 1.2*
O=C(Nc1ccc(S(=O)(=O)N2CCCC2)cc1)c1cc(=O)c2ccccc2o1 | 4.3* | 12 | 0 | 2 | 1 | -1
CCC(C)NC(=O)C(=O)NCc1ccccn1 (stereo not drawn) | 1 | 1 | -2 | -1 | 0 | -1
CC(C)C(NC(=O)c1ccc(C(C)(C)C)cc1)C(=O)NCC1(N(C)C)CCCCC1 (stereo not drawn) | 1 | 1 | 0 | -1 | 0 | -1
COc1cc2c(NCCCCCCO[N+](=O)[O-])ncnc2c(OC)c1OC | · | · | -2 | -5 | -4 | -1
O=C(CN1CCN(S(=O)(=O)c2ccc(Br)cc2)CC1)c1ccc(O)c(O)c1 | 1 | 6 | 5.9* | 1 | 0 | -1
OCCc1ccc(NCCc2cccs2)cc1 | · | · | 5 | 11* | 3 | -1
O=C(c1cccn2c(=O)c3cc(Cl)ccc3nc12)N1CCOCC1 | 0 | 91* | -1 | 1 | 1 | -2
COC(=O)c1ccc(N2CCN(c3ccccc3)CC2)nc1 | -2 | 2 | 1 | 3 | 1 | 0
COc1ccc(NC(=O)/C(C#N)=C\c2ccc(N3CCOCC3)o2)cc1 | 0 | -16 | 1 | 13* | 0 | -1
COc1ccc2[nH]c(=O)c(CNc3ccccc3)cc2c1 | 4.5* | 3 | 4 | 10 | 2 | 0
Cc1cccc(NC(=S)NC(=O)/C=C/c2ccccc2)n1 | 4.3* | 9 | 2 | 6 | 1 | -1
Cc1c(CN2CCN(c3ncc(Cc4ccccc4)cn3)CC2)c(=O)n(-c2ccccc2)n1C | · | · | -3 | -1 | -2 | -1
CCCCCOc1ccc(Br)cc1/C(C)=N/NC1=NCCN1 | -1 | 62* | 2 | -4 | -1 | -1
FC(F)(F)Oc1ccc(Nc2nc3ccccc3o2)cc1 | 3 | 9 | 5.7* | 9 | 1 | 0
O=C(Nc1ccc(CN2CCCCC2)cc1)Nc1ccccc1Cl | 3 | 6 | 1 | 7 | 1 | -1
SMILES | DAX1 inh-1 | AHR act | hcDAF12 agonist | hgDAF-12 ag | DAX1 inh-2 | ssDAF-12 act
Cc1cc(C)cc(N2Cc3ccccc3C2)c1 | 0 | 6 | 0 | -3 | 1 | -1
CCOC(=O)NNc1nncc2ccccc12 | 0 | 0 | 0 | -1 | 3 | -1
COc1ccc2[nH]c3c(N4CCc5ccccc5C4)ncnc3c2c1 | -8 | 58* | -5 | -4 | -2 | -2
CCOC(=O)/C(C#N)=C/Nc1ccccc1OC | 2 | 5 | 3 | 13* | 1 | 0
N/C(=N\OC(=O)c1ccc2c(c1)OCO2)c1ccc(Cl)cc1 | 1 | 6 | -1 | 6 | 0 | -1
COc1cccc(NC(=O)C(=O)NCc2ccncc2)c1 | 0 | 53* | 0 | 9 | 3 | -1
CCOC(=O)C1=C(C(=O)OCC)C2N(Cc3ccc(C#N)cc3)c3ccccc3[C@@]23C[C@@H](C(=O)OC)N(S(=O)(=O)c2ccc(C)cc2)C3=N1 (stereo partly drawn) | · | · | 0 | 1 | 0 | -1
c1ccc(-n2ncc3c2ncn2nnnc32)cc1 | 2 | 3 | 0 | -1 | 1 | 0
CC(C)c1ccccc1OCC(=O)Nc1ccc2[nH]ncc2c1 | 0 | 7 | -2 | -2 | -1 | -1
Clc1ccc(N2COC3c4cccc5cccc(c45)C32)cc1 (stereo not drawn) | 0 | 60* | 3 | -1 | 1 | -1
N#C/C(=C(/O)CSc1nnc(Cc2cccs2)n1C1CCCCC1)c1nc2ccccc2[nH]1 | 2 | 37 | 7.1* | -1 | 0 | 1
COc1cccc(NC2=C(NCCO)C(=O)c3ccccc3C2=O)c1 | 0 | 10 | 0 | -2 | -1 | -1
COc1ccc2[nH]c(C(=O)Nc3ncc(C)cc3Br)cc2c1 | 0 | 3 | -1 | 0 | 0 | -1
O=C(N=Nc1c(O)[nH]c2ccc(Br)cc12)c1ccco1 | 2 | · | 2 | 2 | 0 | -1
Cc1ccc2ncnc(Oc3ncccc3NC(=O)C(C)(C)C)c2c1 | -1 | 3 | 1 | 0 | 0 | -1
CS(=O)(=O)c1ccc(OC[C@@H](O)CN2CCC(C(O)(c3ccccc3)c3ccccc3)CC2)cc1 | · | · | 1 | 0 | -1 | 0
CC(C)(C)Nc1nc(Cl)nc(Nc2ccccc2)n1 | 2 | 8 | 4 | 11* | 2 | 0
Cc1ccc2nc(-c3ccccc3)c(Cc3cccc(Cl)c3)n2c1 | · | · | 1 | 7 | 1 | 0
O=C(CSc1ncccn1)Nc1cc(Cl)ccc1[N+](=O)[O-] | 4.8* | 3 | 0 | 2 | 0 | 0
CC1=N/C(=C\c2ccc(OC(C)C)cc2)C(=O)N1c1ccc(C(=O)O)cc1 | -1 | 0 | -3 | 2 | 0 | 1.9*
O=C(Nc1ccc2ccccc2c1)c1ccc(Cl)cc1Cl | 0 | -6 | 5 | 11* | 2 | 0
CC1(C)CC(=O)C2=C(C1)OC(N)=C(C#N)C21C(=O)N2CCCc3cccc1c32 (stereo not drawn) | 0 | -3 | 0 | -1 | -1 | 1.0*
COc1ccc2c(c1)CCc1c(C(=O)N3CCCCCC3)noc1-2 | 3 | -9 | 3 | 8 | 3.8* | -1
Cc1cc(NC(=O)CC2Oc3ccccc3NC2=O)ccc1Br (stereo not drawn) | -1 | 25 | 0 | -2 | 0 | 0
O=c1cc(-c2cccc(Br)c2)oc2cccc(O)c12 | 0 | 49* | 5.8* | 0 | 0 | 0
